Test results as given in PubChem BioAssay (EPA / NIEHS).
Records with an inconclusive call do not appear. Active and inactive are the calls of the source. The calls were made as follows, unless noted: active = hit-call score of the fitted dose curve at least 0.9, where 1 is the maximum; inactive = score below 0.9.

Tests used:
[1] = CCTE_Mundy_HCI_Cortical_Synap_Neur_Matur_NeuriteLength: CCTE's Synaptogenesis and Neurite Maturation Assay in rat cortical cells for Neurite Length, Mundy Lab (AID 2284214)
Outline: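 Rat primary cortical cells were plated, treated with AraC at DIV 5 to arrest glial growth, then chemical-dosed with media change at DIV 7 through DIV 12. Fixed cells stained for MAP2, synaptophysin and Hoechst; neurite length quantified by high-content imaging.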

[2] = CCTE_Mundy_HCI_Cortical_Synap_Neur_Matur_NeuriteSpotCountPerNeuron: CCTE's Synaptogenesis and Neurite Maturation Assay in rat cortical cells for Neurite Spot Count per Neuron Count, Mundy Lab (AID 2284215)
Outline: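 Rat primary cortical cells received AraC at DIV 5, then chemicals with a media change at DIV 7, and were fixed at DIV 12. Synaptophysin puncta on MAP2-stained neurites per neuron were counted by high-content imaging, fitted relative to DMSO.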

[3] = CCTE_Mundy_HCI_Cortical_Synap_Neur_Matur_SynapseCount: CCTE's Synaptogenesis and Neurite Maturation Assay in rat cortical cells for Synapse Count, Mundy Lab (AID 2284218)
Outline: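 Rat primary cortical cells in 96-well plates received AraC at DIV 5 and were dosed with chemicals at DIV 7 with media change, through DIV 12 (288.33 h). Synapses per neuron counted by high-content imaging of MAP2/synaptophysin/Hoechst staining, versus DMSO baseline.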

[4] = CCTE_Mundy_HCI_Cortical_Synap_Neur_Matur_NeuriteCount: CCTE's Synaptogenesis and Neurite Maturation Assay in rat cortical cells for Neurite Count, Mundy Lab (AID 2284222);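 also: exposure from day 7 to day 12 in vitro with readout at day 12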
Outline: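 Rat cortical neurons, 96-well; AraC DIV 5; chemical + media change DIV 7; end DIV 12. Fix PFA/Hoechst, anti-MAP2 + anti-synaptophysin IF. HCI neurite count vs DMSO baseline.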

[5] = CCTE_Mundy_HCI_Cortical_Synap_Neur_Matur_CellBodySpotCount: CCTE's Synaptogenesis and Neurite Maturation Assay in rat cortical cells for Cell Body Spot Count, Mundy Lab (AID 2284223)
Outline: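 Rat primary cortical cultures received AraC at DIV 5 to arrest glia, were dosed with chemical at DIV 7 with media change, and were fixed at DIV 12 (288.33 h). Synaptophysin puncta on MAP2-positive cell bodies per neuron were counted by high-content imaging versus DMSO.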

[6] = UKN2_HCS_IMR90_cell_viability: Viability Assessment in the University of Konstanz (UKN) Leist Lab Neural Crest Cell Migration Assay in human induced IMR90 Pluripotent Stem Cells (UKN2) (AID 2284233);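 also: viability of neural crest cells differentiated from IMR90 iPSC measured by calcein-AM fluorescence imaging; cells exposed to compound for 24 h after a 24 h migration phase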
Outline: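 Neural crest cells derived from IMR90 iPSC migrate into a stopper-free zone for 24 h in EGF/FGF medium, then are exposed to compound for 24 h. Viability assessed by calcein-AM and Hoechst staining with high-content imaging, fitted bidirectionally versus DMSO.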

[7] = CCTE_Mundy_HCI_Cortical_NOG_NeuronCount: CCTE's Neurite Outgrowth Assay in rat cortical cells for Neuron Count, Mundy Lab (AID 2284236; active = hit-call score of the fitted dose curve at least 0.9, where 1 is the maximum;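 also: neurons counted by imaging betaIII-tubulin and Hoechst stained cortical cells; cells exposed to compound for about 48 hours before fixation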)
Outline: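 Read-out: neuron number by high-content imaging of betaIII-tubulin (Alexa Fluor-488) and Hoechst-labelled rat primary cortical cells.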

[8] = CCTE_Mundy_HCI_Cortical_NOG_BPCount: CCTE's Neurite Outgrowth Assay in rat cortical cells for Branch Point Count, Mundy Lab (AID 2284237)
Outline: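 Measured 50.33 h after dosing, this morphology endpoint uses rat primary cortical cultures labelled for betaIII-tubulin. Branch points are quantified by high-content imaging, with DMSO as negative control and baseline.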

[9] = CCTE_Mundy_HCI_hNP1_Casp3_7: CCTE's Caspase-Glo 3/7 Assay in human neuroprogenitor cells for Apoptosis, Mundy Lab (AID 2284240)
Outline: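 Luminescent caspase-3/7 readout, 26.5 h post-dose, in human neural progenitor cells from WA09 embryonic stem cells. Cells grew 40–44 h at 37 °C, 5% CO2 before chemical addition. Activity analysed as signal increase over DMSO baseline.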

[10] = CCTE_Mundy_HCI_hNP1_CellTiter: CCTE's Cell Titer-Glo 2 Assay in human neuroprogenitor cells for Viability, Mundy Lab (AID 2284241; active = hit-call score of the fitted dose curve at least 0.9, where 1 is the maximum)
Outline: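 Viability read as luminescent ATP content (CellTiter-Glo, 30 min room temperature) twenty-four hours after dosing, relative to DMSO. Cells: WA09-derived hNP1 neuroprogenitors on poly-L-ornithine/laminin, plated 40 to 44 hours before chemical.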

[11] = CCTE_Mundy_HCI_Cortical_Synap_Neur_Matur_NeuronCount: CCTE's Synaptogenesis and Neurite Maturation Assay in rat cortical cells for Neuron Count, Mundy Lab (AID 2284242; active = hit-call score of the fitted dose curve at least 0.9, where 1 is the maximum)
Outline: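 Rat primary cortical cells received AraC at DIV 5 to arrest glia, then were dosed with chemicals at DIV 7 through DIV 12. Fixed cells were stained for nuclei, MAP2 and synaptophysin, and neurons were counted by high-content imaging relative to DMSO.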

[12] = IUF_NPC2c_oligodendrocyte_migration_120hr: Leibniz Research Institute for Environmental Medicine (IUF) 120-hour Neural Progenitor Cell Migration Assay for Oligodendrocyte Migration (NPC2c) (AID 2284297);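 also: O4-positive oligodendrocyte migration distance divided by radial glia migration distance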
Outline: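 Human fetal cortex-derived neural progenitor spheres (0.3 mm) were plated on poly-D-lysine/laminin in N2 differentiation medium and exposed to 7 concentrations for 120 h, with half-medium renewal at day 3. Oligodendrocyte migration distance was normalized to radial glia migration, relative to DMSO.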

[13] = IUF_NPC2a_radial_glia_migration_120hr: Leibniz Research Institute for Environmental Medicine (IUF) 120-hour Neural Progenitor Cell Migration Assay for Radial Glia Migration (NPC2a) (AID 2284298)
Outline: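 Single 0.3 mm primary human fetal-cortex (GW 16-19) NPC spheres were plated on poly-D-lysine/laminin in N2 differentiation medium and exposed from day 0 for 120 h, half-medium refreshed day 3. Migration distance came from Hoechst nuclei-density imaging, relative to DMSO.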

[14] = IUF_NPC2a_radial_glia_migration_72hr: Leibniz Research Institute for Environmental Medicine (IUF) 72-hour Neural Progenitor Cell Migration Assay for Radial Glia Migration (NPC2a) (AID 2284299)
Outline: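 Human fetal cortex (GW 16-19) neural progenitor spheres, 0.3 mm, plated on poly-D-lysine/laminin in N2 differentiation medium with compound from day 0. Radial glia migration distance (um, sphere core edge to migration edge) measured manually in four directions on 72 h brightfield images; well mean used.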

[15] = IUF_NPC2b_neuronal_migration_120hr: Leibniz Research Institute for Environmental Medicine (IUF) 120-hour Neural Progenitor Cell Migration Assay for Neuron Migration (NPC2b) (AID 2284300)
Outline: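 Primary human fetal cortex neural progenitor spheres (0.3 mm) plated on poly-D-lysine/laminin in N2 differentiation medium, exposed 120 h with half-medium refresh at day 3. TUBB3-stained neuron distance from sphere core, normalized to radial glia migration, versus DMSO.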

[16] = IUF_NPC3_neuronal_differentiation_120hr: Leibniz Research Institute for Environmental Medicine (IUF) 120-hour Neuronal Differentiation Assay (NPC3) (AID 2284301)
Outline: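 Human fetal (GW 16-19) neural progenitor spheres (0.3 mm) plated on poly-D-lysine/laminin in N2 differentiation medium, exposed 120 h at 37C with half-medium renewal day 3; 7 concentrations. TUBB3+ cells as % of Hoechst nuclei, CNN-identified; DMSO baseline.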

[17] = IUF_NPC4_neurite_area_120hr: Leibniz Research Institute for Environmental Medicine (IUF) 120-hour Neuronal Morphology Assay for Neurite Area (NPC4) (AID 2284305; active = hit-call score of the fitted dose curve at least 0.9, where 1 is the maximum)
Outline: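 Human fetal neural progenitor spheres (0.3 mm) plated on poly-D-lysine/laminin in N2 differentiation medium, exposed 120 h (7 concentrations, DMSO ≤0.1%, half-medium refresh day 3). Fixed, TUBB3 immunostained; mean neurite area per neuron by Omnisphero skeletonization.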

[18] = IUF_NPC2-5_cytotoxicity_72hr: Cytotoxicity Assessment at 72 hours in the Leibniz Research Institute for Environmental Medicine (IUF) Neural Progenitor Cell Migration and Differentiation Assay for Cytotoxicity (NPC2-5) (AID 2284306; active = hit-call score of the fitted dose curve at least 0.9, where 1 is the maximum;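 also: LDH release into supernatant measured by resorufin fluorescence marking membrane damage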)
Outline: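 Human fetal primary neural progenitor spheres (0.3 mm) plated on poly-D-lysine/laminin in N2 differentiation medium, exposed from day 0 at 37C. LDH-dependent resazurin-to-resorufin fluorescence in supernatant at 72 h; 7 concentrations, DMSO at most 0.1%.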

[19] = IUF_NPC2-5_cell_number_120hr: Cell Number Assessment at 120 hours in the Leibniz Research Institute for Environmental Medicine (IUF) Neural Progenitor Cell Migration and Differentiation Assay (NPC2-5) (AID 2284308);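 also: count of Hoechst-stained nuclei in migration zone around plated human neural progenitor spheres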
Outline: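 Primary human fetal neural progenitor spheres (GW 16-19, 0.3 mm) plated on poly-D-lysine/laminin in N2 differentiation medium, exposed from day 0 for 120 h with half-medium refresh at day 3; Hoechst-positive nuclei counted in migration area versus DMSO control.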

[20] = IUF_NPC2-5_viability_120hr: Viability Assessment at 120 hours in the Leibniz Research Institute for Environmental Medicine (IUF) Neural Progenitor Cell Migration and Differentiation Assay (NPC2-5) (AID 2284312)
Outline: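 Human fetal neural progenitor spheres (0.3 mm) plated on poly-D-lysine/laminin in N2 differentiation medium, exposed 120 h with half-medium refresh at day 3. Viability by alamar blue resazurin fluorescence; 7 concentrations, DMSO max 0.1%.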

[21] = CCTE_Mundy_HCI_iCellGluta_NOG_NeuriteLength: CCTE's Neurite Outgrowth Assay in iCellGluta cells for Neurite Length, Mundy Lab (AID 2284318; active = hit-call score of the fitted dose curve at least 0.9, where 1 is the maximum)
Outline: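 Automated high-content imaging of betaIII-tubulin (Alexa Fluor-488) and Hoechst-stained cells gave neurite length, normalized to the DMSO baseline.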

[22] = IUF_NPC1_cytotoxicity_72hr: Cytotoxicity Assessment at 72 hours in the Leibniz Research Institute for Environmental Medicine (IUF) Neural Progenitor Cell Proliferation Assay (NPC1) (AID 2284332; active = hit-call score of the fitted dose curve at least 0.9, where 1 is the maximum;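 also: rising LDH signal means more cytotoxicity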)
Outline: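 Single human fetal cortex neural progenitor spheres (GW 16-19, 0.25-0.35 mm) in EGF/FGF proliferation medium were exposed to compound for 72 h at 37C without renewal. Medium LDH release was read as resorufin fluorescence and fitted as gain-of-signal.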

[23] = CCTE_Mundy_HCI_iCellGluta_NOG_NeuriteCount: CCTE's Neurite Outgrowth Assay in iCellGluta cells for Neurite Count, Mundy Lab (AID 2284342; active = hit-call score of the fitted dose curve at least 0.9, where 1 is the maximum;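 also: chemical exposure about 48 hours starting 2 hours after plating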)

Measured: outcome

Cc1[nH]n(C)c(=O)c1C(=O)c1ccc(C(F)(F)F)cc1S(C)(=O)=O
inactive: [1] | [2] | [3] | [4] | [5] | [6] | [7] | [8] | [9] | [10] | [11] | [12] | [13] | [14] | [15] | [16] | [17] | [18] | [19] | [20] | [21] | [22] | [23]
